The source of these data is article PMC8384837, “Expanding the binding specificity for RNA recognition by a PUF domain”.

Experiment in all cases: yeast three-hybrid, YBZ-1, SC-Leu-His + 0.5 mM 3-AT, 4 days
Holding throughout (settings): tags: N-Gal4 AD-HA kept; label: inside an RPR1-promoter hybrid RNA with tandem MS2 sites; ssRNA

One test has as its target PUM1 PUF domain R3-IFG (Homo sapiens, UniProt Q14671 828-1176, C935I;R936F;Q939G). The method in brief: (§1)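 The interaction score is the log change in variant frequency from input to selection. Scores were computed in log2 with a pseudocount of 1 for absent variants, using Illumina sequencing of PCR-amplified repeat regions. The input came from four days on SC-Leu and the selection from four days on SC-Leu-His + 0.5 mM 3-AT. The cells were strain YBZ-1 (LexA–MS2 coat fusion, HIS3 reporter) co-expressing Pumilio-1 PUF domain libraries and matching RNA elements from a centromeric plasmid.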

The target in a further test is PUM1 PUF domain R3-LRC (Homo sapiens, UniProt Q14671 828-1176, C935L;Q939C). The method in brief: as §1
Another test addresses PUM1 PUF domain R5-RAG (Homo sapiens, UniProt Q14671 828-1176, C1007R;R1008A;Q1011G). In a few lines:
as §1

A further test concerns the target PUM1 PUF domain R5-RRK (Homo sapiens, UniProt Q14671 828-1176, C1007R;Q1011K). The method in brief:
as §1

In another test the target is PUM1 PUF domain R5-KAG (Homo sapiens, UniProt Q14671 828-1176, C1007K;R1008A;Q1011G). The method in brief: as §1
The target of the next test is PUM1 PUF domain R5-KGR (Homo sapiens, UniProt Q14671 828-1176, C1007K;R1008G;Q1011R). The method in brief:
as §1

The next test has as its target PUM1 PUF domain R4-MPV (Homo sapiens, UniProt Q14671 828-1176, N971M;H972P;Q975V). The method in brief:
as §1

A further test deals with PUM1 PUF domain R4-WAG (Homo sapiens, UniProt Q14671 828-1176, N971W;H972A;Q975G). The method in brief:
as §1

A further test has as its target PUM1 PUF domain R4-GWY (Homo sapiens, UniProt Q14671 828-1176, N971G;H972W;Q975Y). The method in brief:
as §1

The target of another test is PUM1 PUF domain R1-RTW (Homo sapiens, UniProt Q14671 828-1176, S863R;R864T;Q867W). In a few lines: as §1
A further test concerns the target PUM1 PUF domain R2-EWE (Homo sapiens, UniProt Q14671 828-1176, N899E;Y900W;Q903E). In a few lines:
as §1

Another test deals with PUM1 PUF domain R3-PFL (Homo sapiens, UniProt Q14671 828-1176, C935P;R936F;Q939L). The method in brief: as §1
In the next test the target is PUM1 PUF domain R3-RDS (Homo sapiens, UniProt Q14671 828-1176, C935R;R936D;Q939S). The method in brief:
as §1

In the case of “GGCUAGAACUAGUGGAUCCCCCGGCGCCCGGCGGCUCGAGCCCGGGUAAGUGUAAGUAGUCUGCAUGCCGCCGGGCGCCAUGCCUGCAGGUCGACUCUAGAAAACAUG”, the binding signal was 5.86 log2 enrichment (interaction score) in the test with PUM1 PUF domain R3-IFG and 3.66 log2 enrichment (interaction score) with PUM1 PUF domain R3-LRC.

Regarding “GGCUAGAACUAGUGGAUCCCCCGGCGCCCGGCGGCUCGAGCCCGGGUAAGUGUGAAUAGUCUGCAUGCCGCCGGGCGCCAUGCCUGCAGGUCGACUCUAGAAAACAUG”, the values for the binding signal with PUM1 PUF domain R5-RAG and in the test with PUM1 PUF domain R5-RRK were 0.18 log2 enrichment (interaction score) and 1.4 log2 enrichment (interaction score), respectively.

Regarding “GGCUAGAACUAGUGGAUCCCCCGGCGCCCGGCGGCUCGAGCCCGGGUAAGUGUCAAUAGUCUGCAUGCCGCCGGGCGCCAUGCCUGCAGGUCGACUCUAGAAAACAUG”, the binding signal with PUM1 PUF domain R5-RAG is 3.6 log2 enrichment (interaction score); with PUM1 PUF domain R5-RRK it was 4.43 log2 enrichment (interaction score); with PUM1 PUF domain R5-KAG, 2.58 log2 enrichment (interaction score); in the test with PUM1 PUF domain R5-KGR it was 4.53 log2 enrichment (interaction score).

Consider “GGCUAGAACUAGUGGAUCCCCCGGCGCCCGGCGGCUCGAGCCCGGGUAAGUGUAUAUAGUCUGCAUGCCGCCGGGCGCCAUGCCUGCAGGUCGACUCUAGAAAACAUG”, for which the binding signal was 3.02 log2 enrichment (interaction score) with PUM1 PUF domain R4-MPV, 4.74 log2 enrichment (interaction score) with PUM1 PUF domain R4-WAG and 5.08 log2 enrichment (interaction score) in the test with PUM1 PUF domain R4-GWY.

With “GGCUAGAACUAGUGGAUCCCCCGGCGCCCGGCGGCUCGAGCCCGGGUAAGUGUAAAUUGUCUGCAUGCCGCCGGGCGCCAUGCCUGCAGGUCGACUCUAGAAAACAUG”, the binding signal with PUM1 PUF domain R1-RTW is 3 log2 enrichment (interaction score).

Regarding “GGCUAGAACUAGUGGAUCCCCCGGCGCCCGGCGGCUCGAGCCCGGGUAAGUGUAAAGAGUCUGCAUGCCGCCGGGCGCCAUGCCUGCAGGUCGACUCUAGAAAACAUG”, the binding signal with PUM1 PUF domain R2-EWE was 3.45 log2 enrichment (interaction score).

On to “GGCUAGAACUAGUGGAUCCCCCGGCGCCCGGCGGCUCGAGCCCGGGUAAGUGUAAUUAGUCUGCAUGCCGCCGGGCGCCAUGCCUGCAGGUCGACUCUAGAAAACAUG”, for which the figures for the binding signal with PUM1 PUF domain R3-IFG, in the test with PUM1 PUF domain R3-PFL and with PUM1 PUF domain R3-RDS were 3.79 log2 enrichment (interaction score), 4.55 log2 enrichment (interaction score) and 2.88 log2 enrichment (interaction score), respectively.

Turning to “GGCUAGAACUAGUGGAUCCCCCGGCGCCCGGCGGCUCGAGCCCGGGUAAGUGUUAAUAGUCUGCAUGCCGCCGGGCGCCAUGCCUGCAGGUCGACUCUAGAAAACAUG”, the figures for the binding signal in the test with PUM1 PUF domain R5-RAG and with PUM1 PUF domain R5-RRK were 3.37 log2 enrichment (interaction score) and 4.7 log2 enrichment (interaction score), respectively.
